According to the supplement of paper PMC3334620:
In all, about 33,000 sequences were measured (“E-score (-0.5 to 0.5)”: median about -0.013, highest 2% from about 0.3 on). The sample holds the highest values, similar sequences and a random draw of the others, so the mix is not that of the screen.

What follows are sequences tested against T1, Msn1 (UniProt P22148) (assay: PBM E-score (8-mer binding enrichment) (E-score (-0.5 to 0.5)); higher = stronger / more preferred TF binding). Settings: protein concentration: 200 nM; construct: GST-full length.
T1 sequence: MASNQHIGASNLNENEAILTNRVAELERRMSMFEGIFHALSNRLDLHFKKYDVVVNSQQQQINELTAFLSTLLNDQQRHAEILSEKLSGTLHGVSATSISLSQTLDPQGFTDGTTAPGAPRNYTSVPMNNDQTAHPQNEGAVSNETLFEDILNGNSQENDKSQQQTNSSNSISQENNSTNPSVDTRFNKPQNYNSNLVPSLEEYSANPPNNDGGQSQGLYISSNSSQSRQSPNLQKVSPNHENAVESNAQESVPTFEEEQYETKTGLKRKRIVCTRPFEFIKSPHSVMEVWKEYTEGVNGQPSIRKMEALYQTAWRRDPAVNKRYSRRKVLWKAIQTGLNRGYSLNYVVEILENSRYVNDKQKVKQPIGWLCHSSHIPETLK
How it was run: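 Each ungapped eight-base word and its reverse complement, pooled, received an E-score from the Universal PBM Analysis Suite. Underlying scans, normalised with masliner, recorded fluorescent anti-GST bound to GST-tagged yeast transcription factors. These were applied at about 100-200 nM to universal all-10-mer Agilent arrays double-stranded by primer extension.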

| Sequence | PBM E-score |
| --- | --- |
| ACATGACA | 0.297 |
| AGACATAA | 0.373 |
| AAGCGCTC | -0.0777 |
| GCATGTCC | 0.459 |
| CGCATGTC | 0.426 |
| GTGTCCGA | 0.37 |
| TCGGGAGA | 0.014 |
| AATGCGGG | 0.145 |
| CGATGTCA | 0.0775 |
| AATGTCTC | 0.463 |
| GGGACCAA | -0.0643 |
| ATCGGACC | 0.0183 |
| CATGTCTA | 0.268 |
| AATGTCAA | 0.3 |
| CTATGAGA | -0.0425 |
| CACATTCA | -0.0795 |
| ACAAATGG | 0.345 |
| AGACAAAT | 0.482 |
| GACAAACA | 0.456 |
| ACCAACAG | -0.127 |
| AGCGACAA | 0.301 |
| TGGCCCAA | -0.0694 |
| CACCCCGC | -0.0608 |
| GCCCTTTA | -0.318 |
| CGGGAGGA | -0.0135 |

| Sequence | PBM E-score |
| --- | --- |
| GCGTCTGA | -0.101 |
| ATGTACAG | 0.185 |
| ACAAAAAT | 0.372 |
| CTGTCACA | 0.0788 |
| AAGTCCTC | 0.244 |
| ACGGGCAG | -0.0886 |
| GCGATGAC | 0.0728 |
| GGATTGGA | 0.0131 |
| GTCGGATA | 0.0474 |
| AAATGAGT | 0.0295 |
| TCGTGACA | 0.314 |
| GAAGTAGC | -0.206 |
| CAATGTGG | 0.111 |
| ATGTACAT | 0.324 |
| CGTAAGTA | 0.0282 |
| ATGTGACA | 0.305 |
| CTATGTTC | 0.103 |
| AAAATGCT | 0.0679 |
| GGAGACAA | 0.32 |
| CTGTCATC | 0.0737 |
| CAATTTCC | 0.0903 |
| AACGCTAA | -0.0499 |
| CAATGTAG | -0.109 |
| CGTCACAA | 0.137 |
| TATGGAGA | 0.0848 |

| Sequence | PBM E-score |
| --- | --- |
| AATGTACA | 0.294 |
| AATCAAAA | 0.089 |
| AACAAGAC | 0.135 |
| AAGTACCA | 0.107 |
| AGTACTAA | 0.121 |
| ACCCCACA | -0.0822 |
| CAGCACTG | -0.226 |
| AACTTTGA | 0.12 |
| GTGCAACA | -0.164 |
| GTTGACAA | 0.269 |
| CACATATA | 0.0314 |
| TACAAGGA | 0.197 |
| CAAAGTTG | 0.101 |
| GGAGGACA | 0.4 |
| ACAAAATA | 0.188 |
| ATACCATA | 0.0438 |
| GGACATCC | 0.475 |
| ATGGGCAA | 0.0683 |
| TTCGACAA | 0.191 |
| GATAGGCA | -0.0844 |
| CCAAAGTA | -0.0844 |
| GTCCGGGA | 0.336 |
| CCACATTA | -0.107 |
| ACGAAGCT | -0.0736 |
| CTGTCTTA | 0.181 |

| Sequence | PBM E-score |
| --- | --- |
| CGAGTGAC | 0.0781 |
| AACACATG | 0.07 |
| AAGTACGA | 0.133 |
| ATCAGACC | -0.192 |
| CCGTCCTA | -0.0332 |
| GCATATTA | 0.0109 |
| GAGGATCC | -0.0362 |
| AAGGACGT | 0.32 |
| AGCAAAGC | -0.143 |
| CTCTGATA | 0.112 |
| CTCAGGAC | 0.243 |
| ATTGGTAA | 0.00511 |
| AGGGTCGC | -0.229 |
| CCATGTCA | 0.164 |
| ACATGCCT | -0.119 |
| AGAGCCGC | -0.0659 |
| AACATGTT | -0.0343 |
| CTCTGTCA | -0.0435 |
| CGAATGTA | -0.00301 |
| ACTCTCCA | -0.0814 |
| CAAATGTC | 0.471 |
| ACGTTCAG | -0.0415 |
| TGTACAAA | 0.392 |
| CCGTGAAC | 0.0411 |
| GACAGGAA | 0.323 |

| Sequence | PBM E-score |
| --- | --- |
| CTCTACGA | 0.0394 |
| GTCTCAAC | 0.136 |
| ATAGAGCG | -0.0637 |
| ACTGACCT | -0.063 |
| GCTGCGCC | -0.192 |
| CTGTACCC | -0.0861 |
| GACCATTA | 0.0825 |
| TAAGTCCA | 0.26 |
| TGATGACA | 0.299 |
| ACTCGAAG | -0.168 |
| CTGGACAA | 0.43 |
| GTCGTCTA | -0.00305 |
| AGTCCGGA | 0.267 |
| CCGACATA | 0.215 |
| GGAGACCA | -0.0845 |
| CAAGGACA | 0.484 |
| CCAAATTA | 0.193 |
| CTGAGACC | -0.18 |
| GTCTTGGA | 0.0469 |
| CAAATTAA | 0.0951 |
| ACAGACCG | -0.128 |
| TCATGACA | 0.388 |
| AAACAGGG | 0.09 |
| CGGACCAC | -0.0995 |
| CTTGGACC | -0.163 |

| Sequence | PBM E-score |
| --- | --- |
| AGAGACAC | 0.177 |
| TCTAGCAA | 0.0862 |
| GCATTTTA | 0.109 |
| CCTACCAA | 0.133 |
| AACAATCC | 0.136 |
| GCATGACA | 0.199 |
| CATACAGG | -0.0332 |
| TATAGACA | 0.405 |
| CGCCTGGA | -0.0478 |
| AAATATGT | 0.37 |
| TAGAGACA | 0.377 |
| CTCCGGAC | 0.224 |
| GGGTCCCA | -0.216 |
| ATCGCAAA | 0.0406 |
| ATGTCTGA | 0.425 |
| GGACAAGA | 0.458 |
| AGCACCAA | 0.0195 |
| GGTGACAA | 0.322 |
| GCGCTTGA | 0.00998 |
| AATGGAAT | 0.238 |
| AAGGACCA | -0.0926 |
| GCGGGGCA | -0.147 |
| CTGGGAAA | -0.203 |
| TATGTAAA | 0.0978 |
| AGAGCTCT | -0.265 |

| Sequence | PBM E-score |
| --- | --- |
| AACTGCCC | -0.105 |
| AGTCTTGC | -0.0197 |
| CTACAATA | 0.0926 |
| ACAAATTA | 0.357 |
| AAATGTAT | 0.28 |
| CCCTGCCG | -0.254 |
| CGAGACAC | 0.183 |
| ATCGTTTA | 0.141 |
| CAAGCGCA | 0.185 |
| AGACAAAG | 0.364 |
| AAGCCTCT | -0.17 |
| AGGATGTG | -0.0903 |
| CATTTAAC | 0.188 |
| CATCTTCA | 0.0522 |
| ATTAAAAC | 0.156 |
| CCAATGTC | 0.328 |
| CCAGCGCC | -0.229 |
| GATTGTGA | 0.0853 |
| AATTTAAT | 0.298 |
| TAAGATAA | 0.0274 |
| CGCTATGC | -0.215 |
| GGTGGTAC | -0.152 |
| GGACACAA | 0.462 |
